According to ChEMBL document CHEMBL1961873, “Compounds: GSK PKIS; Assays: Nanosyn kinase panel” (2012):

biological target: Serine/threonine-protein kinase 26 (Homo sapiens) (UniProt Q9P289); conditions: at 1 µM;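 also: mean inhibition of MST4 kinase activity, reported from the GSK PKIS inhibitor-set screening panel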
Sequence (Q9P289 2-416 limits assumed): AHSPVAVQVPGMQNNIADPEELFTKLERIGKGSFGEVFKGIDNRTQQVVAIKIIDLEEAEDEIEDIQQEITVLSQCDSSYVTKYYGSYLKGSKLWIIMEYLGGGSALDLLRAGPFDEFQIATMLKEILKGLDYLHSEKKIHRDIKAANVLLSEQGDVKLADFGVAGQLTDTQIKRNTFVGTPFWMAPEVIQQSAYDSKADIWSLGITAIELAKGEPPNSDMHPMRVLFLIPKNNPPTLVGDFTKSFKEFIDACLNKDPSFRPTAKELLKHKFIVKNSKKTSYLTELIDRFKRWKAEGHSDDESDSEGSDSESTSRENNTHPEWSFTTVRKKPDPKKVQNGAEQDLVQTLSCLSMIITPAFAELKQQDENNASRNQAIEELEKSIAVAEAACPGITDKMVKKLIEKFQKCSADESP

| Structure (SMILES) | inhibition [%] |
| --- | --- |
| COc1ccc2cc(-c3c(-c4ccncc4)nc(-c4ccc([S+](C)[O-])cc4C)n3C)ccc2c1 (configuration not stated) | 3.65 |
| CCS(=O)(=O)c1ccc(OC)c(Nc2ncc(-c3cccc(-c4ccccc4F)c3)o2)c1 | -0.27 |
| Fc1ccc(-c2ncn(C3CCNCC3)c2-c2ccnc(Oc3ccc(F)c(F)c3)n2)cc1 | 5.23 |
| COc1ccc2cc(-c3c(-c4ccncc4)nc(-c4ccc(S(C)(=O)=O)cc4C)n3C)ccc2c1 | 2.09 |
| O=C1NC(=O)C(c2cccc(Cl)c2)=C1Nc1ccc(Cl)c(C(=O)O)c1 | 0.53 |
| CN(C)c1ccc2c(c1)/C(=C/Nc1ccc(S(N)(=O)=O)cc1)C(=O)N2 | 20.2 |
| CN(c1ccc(NC(=O)Nc2c(Cl)cccc2Cl)cc1)c1ccnc(Nc2cccc(CS(C)(=O)=O)c2)n1 | -3.71 |
| COc1ccc(C2=C(N3CCc4ccccc43)C(=O)NC2=O)cc1 | 2.06 |
| NS(=O)(=O)c1ccc(Nc2cc(-c3ccc(O)c(F)c3)n[nH]2)cc1 | 3.14 |
| COc1cc2ncn(-c3cc(OCCc4ccccc4)c(C(N)=O)s3)c2cc1OC | -2.27 |
| CN1CCN(CCCNc2nc3ccc(Oc4ccc(NC(=O)Nc5cc(C(F)(F)F)ccc5F)cc4)cc3[nH]2)CC1 | 0.74 |
| CCc1ccc(Oc2nccc(-c3c(-c4ccc(F)cc4)ncn3C3CCNCC3)n2)cc1 | 2.83 |
| CCS(=O)(=O)c1ccc(OC)c(Nc2ncc(-c3ccccc3Cl)o2)c1 | 1.46 |
| c1ccc(-c2n[nH]cc2-c2ccnc(-c3ccc(OCCN4CCOCC4)cc3)c2)nc1 | 2.93 |
| COc1cc(Nc2ncc3c(C)nc(-c4cccc(Oc5ccccc5)c4)n3n2)cc(OC)c1OC | -2.15 |
| CNC(=O)c1cncc(/C=C/c2c(C)cccc2C)c1 | 2.22 |
| COc1cc(Nc2ncc3c(C)nc(-c4cccc(C(F)(F)F)c4)n3n2)cc(OC)c1OC | 5.84 |
| CCN(CC)Cc1ccc(Nc2nccc(-c3cnn4ncccc34)n2)cc1 | 0.74 |

biological target: Serine/threonine-protein kinase PAK 1 (Homo sapiens) (UniProt Q13153); conditions: at 0.1 µM;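 also: values are mean PAK1 inhibition from the GSK PKIS kinase inhibitor set screen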
Sequence (Q13153 whole entry): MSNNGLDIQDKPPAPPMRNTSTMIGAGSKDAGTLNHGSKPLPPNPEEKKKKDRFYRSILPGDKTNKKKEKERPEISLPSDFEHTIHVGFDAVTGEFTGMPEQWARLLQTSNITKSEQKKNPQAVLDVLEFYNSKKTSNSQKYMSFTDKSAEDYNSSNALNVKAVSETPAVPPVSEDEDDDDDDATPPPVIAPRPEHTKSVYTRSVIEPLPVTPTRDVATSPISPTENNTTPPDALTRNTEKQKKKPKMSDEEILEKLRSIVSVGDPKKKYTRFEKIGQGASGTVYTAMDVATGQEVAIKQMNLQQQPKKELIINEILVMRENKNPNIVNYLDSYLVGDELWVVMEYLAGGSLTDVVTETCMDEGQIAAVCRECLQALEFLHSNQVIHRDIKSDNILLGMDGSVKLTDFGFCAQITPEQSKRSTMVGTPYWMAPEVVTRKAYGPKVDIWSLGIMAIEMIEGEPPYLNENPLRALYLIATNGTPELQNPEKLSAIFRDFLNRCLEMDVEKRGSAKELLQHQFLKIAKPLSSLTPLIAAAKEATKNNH

| Structure (SMILES) | inhibition [%] |
| --- | --- |
| COc1cccc(/C=N/Nc2ncnc3c2cnn3-c2cccc(OC)c2)c1 | 7.47 |
| COc1ccc2ncn(-c3cc(O[C@H](C)c4ccccc4Cl)c(C(N)=O)s3)c2c1 | 3.16 |
| O=C(Nc1n[nH]c2cc(-c3cc(F)ccc3F)ccc12)C1CC1 | 5.03 |
| COc1ccc(-c2ccc3c(NC(=O)C4CC4)n[nH]c3n2)cc1 | 2.82 |
| Clc1ccc(CNc2nccc(-c3cnn4ncccc34)n2)cc1 | -2.27 |
| CN(C)CCOc1ccc(-c2cc(-c3ccc4c(c3)CCC4=NO)c(-c3ccncc3)o2)cc1 | -4.98 |
| COc1cc(N2CCN(C(C)C)CC2)ccc1Nc1nc(Nc2ccc(F)cc2C(=O)NC[C@@H](O)CO)c2cc[nH]c2n1 | 4.77 |
| Cc1ccc(C(=O)NC(C)C)cc1-c1ccc(C(=O)NCC2CC2)cc1 | -1.5 |
| O=C(Nc1ccc(Oc2ccc3[nH]c(NC(=O)c4ccccc4)nc3c2)cc1)Nc1cc(C(F)(F)F)ccc1F | 5.49 |
| Cc1ccc(C(=O)NC2CCC2)cc1-c1ccc(C(=O)NCC2CC2)cc1 | 6.1 |
| O=C1Nc2ccc(I)cc2C1=Cc1cc(Br)c(O)c(Br)c1 | 7.31 |
| COc1cc(C)c(N(C)C(=O)CN(C)C)cc1Nc1nc(Nc2cccc(F)c2C(N)=O)c2cc[nH]c2n1 | 1.45 |
| NS(=O)(=O)c1ccc(N/N=C2\C(=O)Nc3ccc(-c4cnco4)cc32)cc1 | 2.52 |
| CS(=O)(=O)CCNCc1ccc(-c2ccc3ncnc(Nc4ccc(OCc5ccccc5)c(Br)c4)c3c2)o1 | 5.64 |
| COc1cccc(-n2cnc3c(N/N=C/c4ccncc4)ncnc32)c1 | 2.37 |
| Cc1ccc(NC(=O)c2ccoc2)cc1-c1ccc(C(=O)NCC2CC2)cc1 | 3.52 |
| COc1ccc2cc(-c3c(-c4ccncc4)nc(-c4ccc([S+](C)[O-])cc4C)n3C)ccc2c1 (configuration not stated) | -1.49 |

| Structure (SMILES) | inhibition [%] |
| --- | --- |
| CCS(=O)(=O)c1ccc(OC)c(Nc2ncc(-c3cccc(-c4ccccc4F)c3)o2)c1 | -2.19 |
| Fc1ccc(-c2ncn(C3CCNCC3)c2-c2ccnc(Oc3ccc(F)c(F)c3)n2)cc1 | 5.03 |
| COc1ccc2cc(-c3c(-c4ccncc4)nc(-c4ccc(S(C)(=O)=O)cc4C)n3C)ccc2c1 | 9.36 |
| O=C1NC(=O)C(c2cccc(Cl)c2)=C1Nc1ccc(Cl)c(C(=O)O)c1 | 4.41 |
| CN(C)c1ccc2c(c1)/C(=C/Nc1ccc(S(N)(=O)=O)cc1)C(=O)N2 | 4.25 |
| CN(c1ccc(NC(=O)Nc2c(Cl)cccc2Cl)cc1)c1ccnc(Nc2cccc(CS(C)(=O)=O)c2)n1 | -0.06 |
| COc1ccc(C2=C(N3CCc4ccccc43)C(=O)NC2=O)cc1 | 7.07 |
| NS(=O)(=O)c1ccc(Nc2cc(-c3ccc(O)c(F)c3)n[nH]2)cc1 | -5.59 |
| COc1cc2ncn(-c3cc(OCCc4ccccc4)c(C(N)=O)s3)c2cc1OC | -1.36 |
| CN1CCN(CCCNc2nc3ccc(Oc4ccc(NC(=O)Nc5cc(C(F)(F)F)ccc5F)cc4)cc3[nH]2)CC1 | 3.77 |
| CCc1ccc(Oc2nccc(-c3c(-c4ccc(F)cc4)ncn3C3CCNCC3)n2)cc1 | 4.48 |
| CCS(=O)(=O)c1ccc(OC)c(Nc2ncc(-c3ccccc3Cl)o2)c1 | -0.73 |
| c1ccc(-c2n[nH]cc2-c2ccnc(-c3ccc(OCCN4CCOCC4)cc3)c2)nc1 | -0.81 |
| COc1cc(Nc2ncc3c(C)nc(-c4cccc(Oc5ccccc5)c4)n3n2)cc(OC)c1OC | 4.4 |
| CNC(=O)c1cncc(/C=C/c2c(C)cccc2C)c1 | 0.04 |
| COc1cc(Nc2ncc3c(C)nc(-c4cccc(C(F)(F)F)c4)n3n2)cc(OC)c1OC | 6.01 |
| CCN(CC)Cc1ccc(Nc2nccc(-c3cnn4ncccc34)n2)cc1 | 5.45 |
